ELG1 DNA repair: qHTS screen for small molecules that inhibit ELG1-dependent DNA repair in human embryonic kidney (HEK293T) cells expressing luciferase-tagged ELG1. AID 504467, 2011. Potency, µM (series often up to 46.1 µM), inactives show at the highest dose activity change, negative = inhibition, usual class: inhibitors. HEK293T ELG1-luciferase reporter, luminescence, 16 h; DNA damage induced by 5-fluorouridine. hit rate 2.3% among 330,000; note: % is set by controls: 0 for no effect and ±100 for the full control effect; nearly all actives have a fitted effect of over 55% in size
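Reporter activity after DNA damage by 5-fluorouridine is monitored. Compound-treated cells incubate 16 hr at 37 °C, then ONE-Glo is added for 30 min before luminescence reading.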
AT treatment: qHTS Assay for Identifying a Potential Treatment of Ataxia-Telangiectasia; F2112 A-T fibroblasts, KAP-1 phosphorylation AlphaLISA; neocarzinostatin DNA damage 30 min before lysis; Potency, µM (highest dose often 57.5 µM), without a hit: at the highest dose activation, actives largely listed as activators; hit rate 0.19% among 320,000; AID 485349, 2010; note: % of control where 0% means no effect; nearly all actives have a fitted effect of over 45% in size
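hTERT-immortalized A-T patient fibroblasts (F2112), 500 cells/well in OPTI-MEM, 1% FBS, got compounds for 60 min, then NCS for 30 min at 37C. Lysates were then assayed for phospho-KAP-1 by AlphaLISA (anti-pKAP1 donor, anti-KAP1 acceptor beads), 6 hr at 25C.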
p53 reactivation: qHTS assay for re-activators of p53 using a Luc reporter | H1299 p53-A138V BP100-luciferase reporter, luminescence, 24 h | Potency, µM (top dose mostly 92.2 µM), for inactives: top-dose activity change, positive = activation, usual class: activators | hit rate 0.063% among 320,000 | AID 504706, 2011; note: % of control where 0% means no effect; nearly all actives have a fitted effect of over 45% in size
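p53-null H1299 cells stably carrying temperature-sensitive p53-A138V and a BP100-luciferase reporter were pinned with compounds (4-point, 1:5 series) and held 24 hrs at 37 deg C. Luminescence was read 10 min after detection reagent.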
ELG1 genotox: qHTS screen for small molecules that induce genotoxicity in human embryonic kidney (HEK293T) cells expressing luciferase-tagged ELG1; HEK293T ELG1-luciferase reporter, luminescence, 16 h; Potency, µM (series often up to 46 µM), without a hit: at the highest dose activity change, positive = activation, usual class: activators; hit rate 1.3% among 330,000; AID 504466, 2011; note: % of control where 0% means no effect; nearly all actives have a fitted effect of over 60% in size
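Luminescence read-out: rising ELG1-luciferase signal, reflecting elevated ELG1 protein under genetic stress, flags genotoxic compounds. Cells were treated for 16 hr at 37 °C before ONE-Glo detection.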
SW480 rereplic: A quantitative high throughput screen for small molecules that induce DNA re-replication in SW480 colon adenocarcinoma cells | SW480 DNA re-replication, Hoechst DNA content imaging, 48 h | Potency, µM (top dose mostly 46.1 µM), inactives show top-dose re-replication activation, usual class: activators | hit rate 1.8% among 340,000; note: % of control where 0% means no effect; nearly all actives have a fitted effect of over 55% in size
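Per well, 250 cells were exposed to pinned compound for 48 hr. Nuclear DNA was visualised with Hoechst (40 min, 37 C) and total object intensity recorded by fluorescence scanning.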
MCF10A rerep: A quantitative high throughput screen for small molecules that induce DNA re-replication in MCF 10a normal breast cells. MCF 10A DNA re-replication, Hoechst nuclear intensity, 48 h. hit rate 2.9% among 350,000. Potency, µM (doses to about 46.1 µM), without a hit: at the highest dose activity, positive = re-replication, hits mostly activators. AID 624296, 2012; note: % of control where 0% means no effect; nearly all actives have a fitted effect of over 50% in size
* hit, by the source's call; [ ] = remark or other dose. Compounds with a hit are over-represented: about 7.1% of the library has one in this group of screens. Calls come from the whole dose curve; as a rule, active = well fitted curve in the direction sought with a large enough effect; inconclusive = small, poorly fitted or top-dose-only effect, or another doubt; inactive = no such curve, though single readings can be large; an effect the other way counts as inactive or inconclusive. Potency is the fitted concentration of half-maximal effect.

`Clc1ccc2c(c1)[C@H]1OCC[C@H]1[C@@H](c1ccco1)N2` gave ELG1 DNA repair inconclusive, AT treatment -1%, p53 reactivation inconclusive, ELG1 genotox inconclusive, SW480 rereplic -3% and MCF10A rerep -2%.
For Cc1ccc(Cn2c(=S)[nH]c3ccc(N4CCOCC4)cc3c2=O)o1 the results were ELG1 DNA repair -21%, AT treatment 3%, p53 reactivation inconclusive, ELG1 genotox -4%, SW480 rereplic 23µM* and MCF10A rerep inconclusive.
For Cc1ccc(-c2nn(-c3ccccc3)cc2C(=O)O)o1 the results were ELG1 DNA repair inconclusive, AT treatment -8%, p53 reactivation 0% and ELG1 genotox 6%.
For Cc1cc(C)nc(N2CCCC(C(=O)NCC(c3ccccc3)c3ccccc3)C2)n1 (stereo unspecified) the results were ELG1 DNA repair 23µM*, p53 reactivation -5%, ELG1 genotox -1%, SW480 rereplic 11% and MCF10A rerep inconclusive.
For CCN(C[C@H]1N[C@@](C)(C(=O)OC)[C@H]2C(=O)N(C)C(=O)[C@@H]12)C(=O)COC the results were ELG1 DNA repair inconclusive, AT treatment 2%, p53 reactivation 8%, ELG1 genotox 0%, SW480 rereplic -13% and MCF10A rerep 21%.
For COc1cc(/C=N/NC(=O)c2cccc([N+](=O)[O-])c2)cc(OC)c1O the results were ELG1 DNA repair 17%, AT treatment -3%, p53 reactivation 1%, ELG1 genotox -1%, SW480 rereplic 3% and MCF10A rerep -3%.
`Cn1c2ccsc2c2cnn(Cc3ccc(F)cc3)c(=O)c21` gave AT treatment 5%.
For CN(C)/C=C/C(=O)c1ccc(Oc2ccccc2)cc1 the results were ELG1 DNA repair inconclusive, AT treatment 2%, p53 reactivation 3%, ELG1 genotox 4.1µM*, SW480 rereplic -3% and MCF10A rerep 10%.
Screening Cc1cccc(C(=O)O/N=C(\N)c2ccc(Br)cc2)c1 returned ELG1 DNA repair inconclusive, p53 reactivation inconclusive, ELG1 genotox 11µM*, SW480 rereplic -12%[9.22 µM] and MCF10A rerep 9%.
Cc1ccc(-c2cc(N)n(-c3ccccc3)n2)cc1 was read as ELG1 DNA repair inconclusive, AT treatment 6%, p53 reactivation 23%, ELG1 genotox inconclusive, SW480 rereplic -3% and MCF10A rerep -1%.
CCOC(=O)c1cccc(NC(=O)CSc2nc3cccnc3n2C)c1 was read as ELG1 DNA repair 18µM*, AT treatment -3%, p53 reactivation -24%, ELG1 genotox -17%, SW480 rereplic -3% and MCF10A rerep inconclusive.
Screening CC1CCCC(C)N1C(=O)c1cc(-c2ccco2)on1 (stereo unspecified) returned ELG1 DNA repair inconclusive, AT treatment 3%, p53 reactivation 12%, ELG1 genotox 29%, SW480 rereplic -3% and MCF10A rerep -5%.
For C/C(=C\c1ccccc1)C(=O)Nc1ccc(Cl)cn1 the results were ELG1 DNA repair inconclusive, AT treatment 5%, p53 reactivation -24%, ELG1 genotox 9.2µM*, SW480 rereplic 1% and MCF10A rerep -3%.
Screening CNc1ccc(/C=C/C(=O)c2cccc3ccccc23)cc1[N+](=O)[O-] returned ELG1 DNA repair -28%, AT treatment -12%, p53 reactivation -12%, ELG1 genotox 15%, SW480 rereplic 16µM* and MCF10A rerep inconclusive.
Screening CCOC(=O)c1c(-c2ccc(C)o2)csc1NC(=O)CN(C)CC(=O)Nc1ccc(C)cc1 returned ELG1 DNA repair 15µM*, p53 reactivation 1%, ELG1 genotox 13%, SW480 rereplic inconclusive and MCF10A rerep inconclusive.
Screening CCc1nccn1CCC(=O)N1CCCC(N2CCN(c3ccccc3C)CC2)C1 (stereo unspecified) returned ELG1 DNA repair -10%, AT treatment 10%, p53 reactivation inconclusive, ELG1 genotox -13%, SW480 rereplic 5% and MCF10A rerep inconclusive.
`Nc1ccc(-c2ncc(-c3ccccc3)o2)cc1` gave ELG1 DNA repair inconclusive, AT treatment 10%, p53 reactivation -6%, ELG1 genotox inconclusive, SW480 rereplic -28% and MCF10A rerep 3%.
N#Cc1c2ccc([N+](=O)[O-])cc2[n+]([O-])n1-c1ccccc1 was read as ELG1 DNA repair 10µM*, AT treatment 4%, p53 reactivation -30% and ELG1 genotox inconclusive.
`CSc1ncccc1C(=O)NCC(c1cccs1)N1CCOCC1` (stereo unspecified) gave ELG1 DNA repair 8%, AT treatment -5%, p53 reactivation -1%, ELG1 genotox 2%, SW480 rereplic -8% and MCF10A rerep 3%.
CCCOc1ccc2[nH]c(C(=O)N/N=C/c3cc(OC)c(OC)c(OC)c3)cc2c1 was read as ELG1 DNA repair inconclusive, AT treatment 2%, p53 reactivation 0%, ELG1 genotox -6%, SW480 rereplic 4% and MCF10A rerep inconclusive.
`CC(=O)C[C@@H](O)CC(=O)[C@@H]1OC(=O)[C@@H](C)CCCCc2ccccc21` gave ELG1 DNA repair 6%, AT treatment 14%, p53 reactivation 0%, ELG1 genotox 3%, SW480 rereplic -4% and MCF10A rerep 0%.
C/C(=N\N1C(=O)c2ccccc2NC1c1ccccc1)c1ccccc1O (stereo unspecified) was read as ELG1 DNA repair inconclusive, AT treatment 7%, p53 reactivation 8%, ELG1 genotox 4.6µM*, SW480 rereplic inconclusive and MCF10A rerep 4%.
Screening O=[N+]([O-])c1ccc(-n2nnnc2-c2ccccc2)cc1 returned ELG1 DNA repair 1%, AT treatment -1%, p53 reactivation 29%, ELG1 genotox 1%, SW480 rereplic -105% and MCF10A rerep inconclusive.
For COC(=O)C(=Cc1ccc(OCc2ccc([N+](=O)[O-])cc2)c(OC)c1)C(=O)OC the results were ELG1 DNA repair inconclusive, AT treatment -6%, p53 reactivation inconclusive, ELG1 genotox inconclusive, SW480 rereplic 25% and MCF10A rerep 1.5µM*.
